Measurements: PubChem BioAssay (NCI)
Compounds without any hit were thinned out: in the full panel of roughly 83,000, 20% have a hit.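 How to read the values: 0–100, growth inhibition (40 = 60% inhibited); 0, no net growth; -100 to 0, cell death (-40 = 40% of starting cells died; -100 = all dead).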 A number with no mark means an inactive call. Active and inactive are the calls of the source. How the source made its calls: active means growth percent below 10; inactive means the rest.

How the values were obtained:
Assay in all cases: NCI-60 one-dose screen, 48 h (100 = growth as untreated, 0 = no growth, -100 = all killed)
Conditions in all cases: 10 µM unless noted
[1] = test system: NCI-H23 lung
[2] = test system: NCI-H226 lung
[3] = test system: NCI-H322M lung
[4] = test system: HOP-62 NSCLC
[5] = test system: NCI-H460 lung
[6] = test system: HOP-92 NSCLC
[7] = test system: NCI-H522 lung
[8] = test system: A549/ATCC NSCLC
[9] = test system: 786-0 renal
[10] = test system: COLO 205 colon
[11] = test system: DU-145 prostate
[12] = test system: K-562 leukemia
[13] = test system: MALME-3M melanoma
[14] = test system: MDA-MB-231 breast
[15] = test system: RXF 393 renal
[16] = test system: SF-268 CNS
[17] = test system: SF-295 CNS
[18] = test system: SF-539 CNS
[19] = test system: UACC-257 melanoma
[20] = test system: M14 melanoma

| SMILES | growth [1] | growth [2] | growth [3] | growth [4] | growth [5] | growth [6] | growth [7] | growth [8] | growth [9] | growth [10] | growth [11] | growth [12] | growth [13] | growth [14] | growth [15] | growth [16] | growth [17] | growth [18] | growth [19] | growth [20] |
| --- | --- | --- | --- | --- | --- | --- | --- | --- | --- | --- | --- | --- | --- | --- | --- | --- | --- | --- | --- | --- |
| C[n+]1c(/C=C/c2ccc([N+](=O)[O-])cc2)ccc2ccccc21 | 90.4% | 87.9% | 111% | 97.4% | 106% | 110% | 102% | 75.7% | 111% | 101% | 104% | 88.7% | 90.9% | 115% | 92.9% | 102% | 100% | 103% | 106% | 101% |
| CCCCCC(CCCCC)C(=O)O | 114% | 112% | 103% | 98.1% | 116% | 78.8% | 88.8% | 102% | 107% | 102% | 119% | 99.8% | 119% | 105% | 135% | 104% | 108% | 104% | 116% | 112% |
| NC(N)=N/N=C/c1ccc([N+](=O)[O-])o1 | 65.5% | 100% | 87.2% | 113% | 80.2% | 106% | 70.1% | 80.2% | 98% | 3.2% (active) | 91.5% | 94.6% | 68.1% | 105% | 95.7% | 90.3% | 93.4% | 104% | 67.1% | 99.1% |
| C=C(Cl)C(=NC(C)(C)C)Nc1ccccc1C | 98.8% | 102% | 109% | 92.4% | 106% | 84.9% | 67.7% | 111% | 97.9% | 55.2% | 87.1% | 19.8% | 83.9% | 91.3% | 103% | 101% | 99.3% | 99.3% | 100% | 85.1% |
| NC(=O)/C=C/C(=O)c1c(Cl)cccc1Cl | -79.1% (active) | 37.9% | 19.1% | -4.87% (active) | -34.1% (active) | -99.3% (active) | -59.5% (active) | -43.1% (active) | -98.8% (active) | -89.6% (active) | -75.9% (active) | -19.2% (active) | -68.4% (active) | -79.1% (active) | -41.6% (active) | -57.3% (active) | 81.9% | -95.4% (active) | -81.7% (active) | -96.5% (active) |
| O=C1c2ccccc2C(=O)N1c1ccccc1 | 106% | 101% | 99.1% | 96.9% | 104% | 104% | 90.9% | 90.7% | 105% | 106% | 109% | 106% | 105% | 89.7% | 112% | 108% | 94.9% | 103% | 101% | 106% |
| O=C(/C=C/C=C/c1ccccc1)c1ccco1 | 92.2% | 109% | 110% | 117% | 94.7% | 96.1% | 38% | 101% | 104% | 103% | 99.7% | 43% | 113% | 102% | 46% | 91.5% | 112% | 106% | 108% | 93.9% |
| O[C@H]1[C@H]2c3cc4c(cc3CN3CCC(=C[C@@H]1O)[C@H]23)OCO4 | 15.3% | 15.3% | 18.5% | 26.5% | 18.4% | -3.91% (active) | 25% | 19.1% | 31.9% | 9.67% (active) | 9.62% (active) | 21.4% | 41.9% | 39.6% | 19% | 24.4% | 34% | 14% | 45.7% | 15.9% |
| CCCCCCCCCCCCCCCCOP(=O)([O-])OCC[N+](C)(C)C | 73.6% | 31.5% | 81.8% | 19.5% | 3.97% (active) | -24.8% (active) | -55.1% (active) | 31.8% | 48.6% | 10.6% | 82.2% | 64.6% | 74.1% | 36.8% | -32.1% (active) | 32.5% | 28% | 55.9% | 76.7% | -10.6% (active) |
| O=Nc1ccccc1N=O | 71.9% | 88.5% | 84.2% | 96% | 93.5% | 107% | -60.8% (active) | 86.2% | 116% | 83.4% | 91.2% | 76.4% | 74.9% | 95.8% | 101% | 89.4% | 85.9% | 76.2% | 80.9% | 81.7% |
| O=[N+]([O-])c1ccc2c(N=Nc3ccc4ccccc4c3O)c(O)cc(S(=O)(=O)O)c2c1 | 101% | 103% | 65.1% | 97.5% | 102% | 101% | 105% | 103% | 106% | 104% | 104% | 96.3% | 99.9% | 74.2% | 97% | 72.4% | 102% | 96.9% | 99.2% | 80.7% |
| O=C(/C=C\c1cc(Br)ccc1O)/C=C/c1cc(Br)ccc1O | -11.9% (active) | -64.8% (active) | 6.71% (active) | -57.3% (active) | -34.9% (active) | -40.1% (active) | -62.9% (active) | -8.66% (active) | -68% (active) | -70.6% (active) | 2.79% (active) | 5.64% (active) | -5.41% (active) | 0.442% (active) | -49.4% (active) | -17.9% (active) | -1.61% (active) | -49.1% (active) | -16.7% (active) | -51.7% (active) |
| N#Cc1ccc([N+](=O)[O-])o1 | 112% | 94.1% | 106% | 96.7% | 107% | 93.1% | 77.1% | 75.7% | 102% | 104% | 111% | 105% | 118% | 105% | 113% | 103% | 99.6% | 101% | 79.7% | 97.9% |
| C=CCOc1ccc(N=NC(C#N)C#N)cc1 | 75.7% | 84.5% | 93% | 52.3% | 104% | -13.1% (active) | -12.9% (active) | 86.3% | 78.8% | 22.1% | 77.8% | 38.2% | 3.69% (active) | 69.7% | 51.1% | 102% | 92.7% | 87% | 42.1% | 66.4% |
| CN(C)CCOc1ccc2c(c1)C(=O)/C(=C\c1ncc([N+](=O)[O-])n1C)C2 | -42.7% (active) | -38.5% (active) | 6.13% (active) | -17.8% (active) | -57.5% (active) | -54.3% (active) | -59.8% (active) | -29.6% (active) | -26.4% (active) | -91.9% (active) | -37.8% (active) | -39.7% (active) | -72.7% (active) | -21.1% (active) | -60.5% (active) | -44.4% (active) | -12.7% (active) | -73.2% (active) | -38.6% (active) | -67.2% (active) |
